Consider 62 compounds from PubChem BioAssay AID1851 (National Center for Advancing Translational Sciences (NCATS), 2009).

About 2,600 (16%) of roughly 16,000 compounds were called active. Inconclusive results (about 20%) are left out. Calls follow the shape of the dose curve; as a rule, active = well fitted curve in the direction sought with a large enough effect; inconclusive = small, poorly fitted or top-dose-only effect, or effect the other way; inactive = no such curve, though single readings can be large or run the other way. The list is a sample of the results.
% is scaled to controls: 0 for no effect and ±100 for the full control effect.

Chain of Cytochrome P450 2D6 (Homo sapiens) (P10635 whole entry, looked up): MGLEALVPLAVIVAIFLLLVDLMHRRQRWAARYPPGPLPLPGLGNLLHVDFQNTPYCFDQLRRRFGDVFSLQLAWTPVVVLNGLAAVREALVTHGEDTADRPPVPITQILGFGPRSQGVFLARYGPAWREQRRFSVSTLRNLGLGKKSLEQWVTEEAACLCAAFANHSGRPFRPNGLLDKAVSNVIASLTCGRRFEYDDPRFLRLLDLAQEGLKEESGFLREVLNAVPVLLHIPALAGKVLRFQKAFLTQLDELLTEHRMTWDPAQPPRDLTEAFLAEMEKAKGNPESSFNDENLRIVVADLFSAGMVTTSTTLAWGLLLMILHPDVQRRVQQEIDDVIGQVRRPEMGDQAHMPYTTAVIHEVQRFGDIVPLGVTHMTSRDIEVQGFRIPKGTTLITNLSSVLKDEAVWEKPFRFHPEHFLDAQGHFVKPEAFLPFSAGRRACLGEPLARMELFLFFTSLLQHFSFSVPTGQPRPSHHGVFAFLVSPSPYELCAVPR

The experiment concerns the target Cytochrome P450 2D6 (Homo sapiens) (UniProt P10635). Put plainly: Cytochrome panel assay with activity outcomes. The settings on record: recombinant CYP, pro-luciferin dealkylation, luminescence, p450-cyp2d6; series mostly up to 57.1 µM; activity, negative = inhibition: at the top concentration.
The AC50 is the concentration giving half of the maximal activity seen. As to `Nc1ccccc1C(=O)/C=C\c1ccc2c(c1)OCO2`, the AC50 was 3.16 µM (active).
For `O=C(O)/C=C\C(=O)N1Cc2cc3ccccc3nc2C1`, the activity, negative = inhibition is -1.33% [at 11.4 µM] (inactive).
On the same count and under the same terms, the figure for `CCN=C(Nc1ccc(Cl)cc1)c1cccnc1` is -28.9% (inactive).
On the same count and under the same terms, the figure for `C[C@@H](CCC(=O)O)C(=O)O` is 1.74% [at 11.4 µM] (inactive); for `Cc1noc(C)c1-c1cc(NCc2ccccc2)ncn1` it is -7.96% (inactive).
Same read-out and setting: under `COc1cc(NC(=O)c2cc3ccccc3o2)c(OC)cc1Br` stands -2.15% (inactive).
Consider `CS(=O)(=O)c1ccc(/C=N\NC(N)=S)cc1`, for which the “activity, negative = inhibition” value is 9.53% [at 11.4 µM] (inactive).
Still for that read-out and setting: under `CO[C@@H]1/C=C\CC(=O)N[C@@H](C)C(=O)OC[C@H](NS(=O)(=O)c2ccc(C)cc2)[C@H](C)/C=C\CC(=O)OC[C@H]1C` stands -18.7% [at 11.4 µM] (inactive); under `Cc1nn(-c2ccc(Cl)cc2)c2sc(C(=O)c3c(N)n(C)c(=O)n(C)c3=O)cc12`, 22% (inactive).
Still for that read-out and setting: the figure for `CC1(C)CCC=[N+]1[O-]` is 2.61% (inactive); for `CCOc1ccc(C(F)(F)F)cc1NC(C)=O` it is -26.1% (inactive).
For `COc1cccc(Cn2c(=O)c(-c3cccs3)nc3cnc(N(C)C)nc32)c1`, the “activity, negative = inhibition” value was -4.4% (inactive).
`COc1ccc(NS(=O)(=O)c2ccc(I)cc2)cc1N1CCN(C)CC1`: the “activity, negative = inhibition” value was -4.44% (inactive).
Regarding `CC(=O)[C@@]1(O)Cc2c(O)c3c(c(O)c2[C@H](O[C@H]2C[C@H](N)[C@H](O)[C@H](C)O2)C1)C(=O)c1ccccc1C3=O`, the “activity, negative = inhibition” value is 0.0095% (inactive).
As for `COc1ccc(N2CCc3c(C)nc4c(OC)cc(OC)cc4c32)c(OC)c1`, the AC50 was 0.1 µM (active).
For `CCOC(=O)c1ccc(S(=O)(=O)Nc2ccc3cn[nH]c3c2)cc1`, the AC50 was 12.6 µM (active).
Regarding `CN(C)C(=O)c1ccc(-n2nc(C(F)(F)F)c3c2CCCC3)cc1`, the AC50 is 8.91 µM (active).
`COC(=O)C(C)Sc1nc2c(cnn2-c2ccc(C)cc2)c(=O)[nH]1` (configuration not stated): the “activity, negative = inhibition” value was 7.04% (inactive).
With `Cc1c(N2C(=O)CS/C2=N\N=C\c2ccc(Cl)cc2)c(=O)n(-c2ccccc2)n1C`, the “activity, negative = inhibition” value is 21% (inactive).
Consider `CC(=O)Nc1ccc(OCC(O)Cn2c3ccccc3c3ccccc32)c(C)c1` (configuration not stated), for which the AC50 is 14.1 µM (active).
As for `C[C@H](N[C@@H](C)COc1ccccc1)[C@H](O)c1ccc(O)cc1`, the AC50 was 0.316 µM (active).
On the same count and under the same terms, under `CCC(=O)Nc1ccc2c(c1)C(=O)c1ccccc1C2=O` stands 7.08 µM (active).
For the compound `Cc1nc(Oc2ccc(Cl)cc2)c2oc3ccccc3c2n1`, the “activity, negative = inhibition” value was -7.69% (inactive).
The same measure, in the same setting: the figure for `COCCn1c(=O)c(-c2ccccc2)nc2cnc(Nc3ccccc3)nc21` is 0.836% (inactive).
Turning to `CCC(=O)N[C@@H]1Cc2ccccc2[C@@H](c2ccccc2)C1`, the “activity, negative = inhibition” value was -2.56% (inactive).
On the same count and under the same terms, the figure for `CCCCCOc1ccc(NC(=O)C(=O)NCCC2=CCCCC2)cc1` is -1.79% (inactive).
With `Cc1cc(C)c(S(=O)(=O)Nc2cccc(C(F)(F)F)c2)c(C)c1`, the “activity, negative = inhibition” value is -1.42% (inactive).
Consider `COc1ccccc1CNc1cc(-c2cccnc2)ncn1`, for which the AC50 was 5.01 µM (active).
In the case of `CN(Cc1ccco1)c1cc(-c2ccc3c(c2)OCO3)ncn1`, the AC50 was 12.6 µM (active).
With `C/C(=C\c1ccco1)C1C(C#N)=C(N)Oc2n[nH]c(-c3ccccc3)c21` (configuration not stated), the AC50 was 31.6 µM (active).
Still for that read-out and setting: under `Cc1cc(C)n(CCCNCC(O)c2ccccc2)n1` (configuration not stated) stands 7.08 µM (active); under `Clc1ccc(C(c2nnnn2C2CCCC2)N2CCN(Cc3ccncc3)CC2)cc1` (configuration not stated), 1.26 µM (active).
`O=C(c1ccco1)N1CCC2(CCCN(Cc3ccncc3)C2)CC1`: the AC50 is 3.16 µM (active).
As to `Cn1c(Cc2cccc3ccccc23)nnc1SCC(=O)N1CCN(c2ccccc2)CC1`, the “activity, negative = inhibition” value was -4.52% (inactive).
For `COc1ccc(-n2c(=O)c(-c3cccc(Cl)c3)nc3cncnc32)cc1`, the “activity, negative = inhibition” value was -12.5% (inactive).
As for `Clc1ccc(N2CCCCCC2)nn1`, the “activity, negative = inhibition” value was -3.2% (inactive).
Still for that read-out and setting: under `CCNc1nc(Sc2ccc(C)cc2)cc(C(F)(F)F)n1` stands -17.6% (inactive); under `COC(=O)c1nnn(Cc2ccccc2)c1N`, -25.1% (inactive).
In the case of `O=C(CCCCCN1C(=O)c2ccccc2C1=O)NCc1ccccn1`, the “activity, negative = inhibition” value is -2.31% (inactive).
Take `COc1ccc(NC(=O)N2CCCC3(CCNCC3)C2)cc1`: the “activity, negative = inhibition” value is 3.65% (inactive).
The same measure, in the same setting: the figure for `COc1cccc(/C(O)=C2/C(=O)C(=O)N(Cc3cccnc3)C2c2ccco2)c1` (configuration not stated) is 1.15% (inactive).
Same read-out and setting: under `COc1cc2nncc(SCc3ccc(Cl)c(Cl)c3)c2cc1OC` stands 1.56% [at 11.4 µM] (inactive); under `O=[N+]([O-])c1ccc(CSCc2ccc(Cl)cc2)cc1`, -20.5% [at 11.4 µM] (inactive).
Still for that read-out and setting: under `CCSc1nc2c(c(=O)[nH]1)C(c1ccccn1)C1=C(CC(C)(C)CC1=O)N2` (configuration not stated) stands 17% (inactive); under `Cc1ccc(OC(=O)c2cccc(C(=O)Oc3ccc(C)cc3)n2)cc1`, 8.06% (inactive).
`CCOCCCN1C(=O)CN(C2CCCCCC2)C(=O)C1c1ccc(OC)cc1` (configuration not stated): the “activity, negative = inhibition” value is -20.1% (inactive).
In the case of `CC(=O)Nc1ccc2c(c1)C(=Nc1ccc(C(=O)O)cc1)c1ccccc1-2`, the activity, negative = inhibition is 13% [at 11.4 µM] (inactive).
On the same count and under the same terms, the figure for `COC(=O)C/C=C\[C@H](C)[C@@H](OC)c1ccccc1Br` is 12.6% [at 11.4 µM] (inactive); for `COc1cccc(Nc2ncc3nc(CCc4ccccc4)c(=O)n(CCC#N)c3n2)c1` it is -3.89% (inactive).
On the same count and under the same terms, the figure for `C/C(=N\NC(=O)c1ccc(Br)cc1)c1ccccc1` is -29.7% (inactive).
As for `S=C(NCCSCc1c(Cl)cccc1Cl)Nc1ccccc1`, the AC50 is 4.47 µM (active).
As for `O=c1c(-c2cccc(Cl)c2)nc2cncnc2n1C1CC1`, the “activity, negative = inhibition” value was -3.44% (inactive).
As for `CN(C)Cc1ccccc1-c1ccc2ncnc(NC3CCNCC3)c2c1`, the AC50 was 10 µM (active).
On to `CCN(CC)C(=O)c1sc2[nH]c(=S)n(-c3ccccc3)c(=O)c2c1C`, for which the “activity, negative = inhibition” value was -9.98% (inactive).
On the same count and under the same terms, under `COc1ccccc1N1CCN(CCn2c(=O)[nH]c3c([nH]c4ccccc43)c2=O)CC1` stands 2.42% (inactive).
Regarding `Cc1ccc2c(c1)[C@@H]1CN(C)CC[C@@H]1N2S(=O)(=O)c1ccc(F)cc1`, the half-maximal activity concentration (AC50) is 14.1 µM (active).
For `O=C(Nc1ccccc1)N1CC[C@@]2(CCCN(C(=O)c3cnccn3)C2)C1`, the “activity, negative = inhibition” value was 2.56% (inactive).
Same read-out and setting: the figure for `O=C(O)CCCC[C@H]1CCSS1` is 2.47% (inactive); for `CC(=O)OC[C@@H]1O[C@H](CCON=C(C)C)C=C[C@@H]1OC(C)=O` it is -4.81% [at 11.4 µM] (inactive).
On the same count and under the same terms, under `CCOC(=O)c1nc2sc(C)c(C)c2c(=O)[nH]1` stands 6.61% (inactive); under `FC(F)(F)c1ccccc1-c1nc(NC2CCNCC2)c2ccccc2n1`, 6.57% (inactive); under `NS(=O)(=O)c1ccc(N=Nc2ccc(O)c(C(=O)O)c2)cc1`, -7.58% [at 11.4 µM] (inactive).
